Experiment [1] can be described thus: NCI Yeast Anticancer Drug Screen. Data for the rad50 strain (AID 155).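 Also: 0% = growth of vehicle-only cultures of the same strain.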 The conditions noted are these: S. cerevisiae rad50 strain growth inhibition, stronger effect = higher value. The method in brief:
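Cells are treated with compound, grown, and their growth is then scored against vehicle-only cultures of the same repair-deficient yeast strain.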

Experiment [2] is described as follows: NCI Yeast Anticancer Drug Screen. Data for the mec2-1 strain (AID 157). The conditions noted are these: S. cerevisiae mec2-1 strain, stronger effect = higher value. The gist of the method: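 Mutant yeast (mec2-1) grown with compound; growth inhibition relative to vehicle control reported.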
A short description of experiment [3]: NCI Yeast Anticancer Drug Screen. Data for the sgs1 mgt1 strain (AID 161).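 Also: 0% = growth of cultures given vehicle only.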 The conditions noted are these: S. cerevisiae sgs1 mgt1 strain, stronger effect = higher value. The gist of the method: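 Percent growth inhibition was derived by comparing compound-exposed mutant yeast with vehicle-exposed cultures. The strain carries alterations in DNA damage repair.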
The nature of experiment [4]: NCI Yeast Anticancer Drug Screen. Data for the cln2 rad14 strain (AID 165).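 Also: 0% = growth equal to vehicle treated cultures.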 As to conditions: S. cerevisiae cln2 rad14 strain, stronger effect = higher value. The gist of the method:
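Readout is yeast growth inhibition versus vehicle-treated controls, using a strain with cln2 and rad14 alterations exposed to compound.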

The nature of experiment [5]: NCI Yeast Anticancer Drug Screen. Data for the bub3 strain (AID 167). The conditions noted are these: S. cerevisiae bub3 mutant strain, stronger effect = higher value. The gist of the method:
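Part of a panel of yeast mutants defective in DNA damage repair or cell cycle regulation. Each strain is grown with compound, and inhibition is calculated relative to solvent-treated cultures.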

Experiment [6] is described as follows: NCI Yeast Anticancer Drug Screen. Data for the mlh1 rad18 strain (AID 175). As to conditions: S. cerevisiae mlh1 rad18 strain growth inhibition, stronger effect = higher value. The method in brief: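 Genetically defined yeast (DNA repair-deficient) exposed to compounds; growth inhibition determined relative to vehicle.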
The mark [7] stands for this setting: at 5.0 µM (retest, dose inferred, filed as 0.5).
Where [8] appears, read: at 50.0 µM (retest, dose inferred, filed as 5.0).

The structures appear in SMILES notation. This is part of a sample that, as a whole, favours compounds with a hit. Of some 79,000 tested, about 15% had one in any assay. A number with no mark means an inactive call. Calls of active or inactive are those of the source. Rule as the data show it: active = growth inhibition above about 70%; inactive = the rest.

In the case of `COP(=S)(OC)N(C)C(=O)Oc1cccc2ccccc12`, the growth inhibition in experiment [1] (setting [7]) is 0%; in experiment [1] (setting [8]) it was 27%; in experiment [1] (at 50.0 µM) it was 48.5%; in experiment [2] (setting [7]), -21%; in experiment [2] (setting [8]), 15%; in experiment [2] (at 50.0 µM) it was 39.2%. The growth inhibition in experiment [3] (setting [7]) was -20%; in experiment [3] (setting [8]) it was 57%; in experiment [3] (at 50.0 µM), 60%; in experiment [4] (setting [7]), 0%; in experiment [4] (setting [8]), 10%; in experiment [4] (at 50.0 µM), 55.5%. Moreover, the growth inhibition in experiment [5] (setting [7]) was 9%; in experiment [5] (setting [8]) it was 40%; in experiment [5] (at 50.0 µM), 61.4%; in experiment [6] (setting [7]) it was -14%; in experiment [6] (setting [8]), 77% (active); in experiment [6] (at 50.0 µM) it was 80.8% (active).

As to `CC(=O)O[C@H]1CC[C@H]2[C@@H]3CCC4=CC(=O)CC[C@@H]4[C@H]3CC[C@]12C`, the growth inhibition in experiment [1] (setting [7]) was 2%; in experiment [1] (setting [8]), 93% (active); in experiment [1] (at 50.0 µM), 96.8% (active); in experiment [2] (setting [7]), -1%; in experiment [2] (setting [8]), 92% (active); in experiment [2] (at 50.0 µM), 93.5% (active). The growth inhibition is -4% in experiment [3] (setting [7]); 91% (active) in experiment [3] (setting [8]); 97.8% (active) in experiment [3] (at 50.0 µM); -3% in experiment [4] (setting [7]); 39% in experiment [4] (setting [8]); 14.8% in experiment [4] (at 50.0 µM). The growth inhibition was 1% in experiment [5] (setting [7]); 84% (active) in experiment [5] (setting [8]); 76.2% (active) in experiment [5] (at 50.0 µM); 0% in experiment [6] (setting [7]); 89% (active) in experiment [6] (setting [8]); 97.3% (active) in experiment [6] (at 50.0 µM).

With `COC1=C(N2CC2)C(=O)C(OC)=C(N2CC2)C1=O`, the growth inhibition in experiment [1] (setting [7]) was 95% (active); in experiment [1] (setting [8]), 97% (active); in experiment [1] (at 50.0 µM), 98.3% (active); in experiment [2] (setting [7]), 95% (active); in experiment [2] (setting [8]), 98% (active); in experiment [2] (at 50.0 µM) it was 97.8% (active). Further, the growth inhibition was 90% (active) in experiment [3] (setting [7]); 97% (active) in experiment [3] (setting [8]); 98.2% (active) in experiment [3] (at 50.0 µM); 91% (active) in experiment [4] (setting [7]); 98% (active) in experiment [4] (setting [8]); 98.8% (active) in experiment [4] (at 50.0 µM). The growth inhibition is 49% in experiment [5] (setting [7]); 98% (active) in experiment [5] (setting [8]); 97.1% (active) in experiment [5] (at 50.0 µM); 96% (active) in experiment [6] (setting [7]); 98% (active) in experiment [6] (setting [8]); 97.6% (active) in experiment [6] (at 50.0 µM).

Turning to `O=C1NC(=O)C([N+](=O)[O-])C(=O)N1`, the growth inhibition in experiment [1] (setting [7]) is 0%; in experiment [1] (setting [8]), -5%; in experiment [1] (at 50.0 µM) it was 62.9%; in experiment [2] (setting [7]) it was -14%; in experiment [2] (setting [8]) it was -4%; in experiment [2] (at 50.0 µM) it was 30.1%. For the same compound, the growth inhibition in experiment [3] (setting [7]) was 9%; in experiment [3] (setting [8]) it was -8%; in experiment [3] (at 50.0 µM) it was 34.5%; in experiment [4] (setting [7]), 29%; in experiment [4] (setting [8]) it was 39%; in experiment [4] (at 50.0 µM) it was 48.5%. The growth inhibition in experiment [5] (setting [7]) is 15%; in experiment [5] (setting [8]), 43%; in experiment [5] (at 50.0 µM), 66.8%; in experiment [6] (setting [7]) it was 10%; in experiment [6] (setting [8]), 16%; in experiment [6] (at 50.0 µM), 18.8%.

For the compound `CC(=O)OC1CCC2(C)C3=C(CCC2C1(C)C)C1(C)CCC(C(C)CCC2NC2(C)C)C1(C)CC3` (configuration not stated), the growth inhibition was -22% in experiment [1] (setting [7]); 86% (active) in experiment [1] (setting [8]); 22.6% in experiment [1] (at 50.0 µM); 3% in experiment [2] (setting [7]); 66% in experiment [2] (setting [8]); 2.5% in experiment [2] (at 50.0 µM). In addition, the growth inhibition in experiment [3] (setting [7]) is 23%; in experiment [3] (setting [8]), 98% (active); in experiment [3] (at 50.0 µM), 95.8% (active); in experiment [4] (setting [7]), 2%; in experiment [4] (setting [8]), 23%; in experiment [4] (at 50.0 µM) it was -29.1%. Further, the growth inhibition is -1% in experiment [5] (setting [7]); 79% (active) in experiment [5] (setting [8]); 10.8% in experiment [5] (at 50.0 µM); 6% in experiment [6] (setting [7]); 84% (active) in experiment [6] (setting [8]); 11.2% in experiment [6] (at 50.0 µM).

On to `CCn1c(O)c(C(=O)NC(C)c2ccc([N+](=O)[O-])cc2)c(=O)n(CC)c1=S` (configuration not stated), for which the growth inhibition is 31% in experiment [1] (setting [7]); 91% (active) in experiment [1] (setting [8]); 86.5% (active) in experiment [1] (at 50.0 µM); 33% in experiment [2] (setting [7]); 96% (active) in experiment [2] (setting [8]); 91.4% (active) in experiment [2] (at 50.0 µM). The growth inhibition was 24% in experiment [3] (setting [7]); 83% (active) in experiment [3] (setting [8]); 90.6% (active) in experiment [3] (at 50.0 µM); 17% in experiment [4] (setting [7]); 46% in experiment [4] (setting [8]); 88.8% (active) in experiment [4] (at 50.0 µM). The growth inhibition in experiment [5] (setting [7]) is 9%; in experiment [5] (setting [8]) it was 78% (active); in experiment [5] (at 50.0 µM), 89.3% (active); in experiment [6] (setting [7]), 35%; in experiment [6] (setting [8]), 92% (active); in experiment [6] (at 50.0 µM), 87% (active).

`Nc1ccc2cc(Br)ccc2c1`: the growth inhibition in experiment [1] (setting [7]) is -11%; in experiment [1] (setting [8]), 26%; in experiment [1] (at 50.0 µM), 75.5% (active); in experiment [2] (setting [7]), -2%; in experiment [2] (setting [8]), 10%; in experiment [2] (at 50.0 µM), 30.6%. For the same compound, the growth inhibition in experiment [3] (setting [7]) was -10%; in experiment [3] (setting [8]) it was 11%; in experiment [3] (at 50.0 µM), 46.6%; in experiment [4] (setting [7]), -31%; in experiment [4] (setting [8]), -9%; in experiment [4] (at 50.0 µM), 31.1%. Moreover, the growth inhibition in experiment [5] (setting [7]) is -8%; in experiment [5] (setting [8]), 14%; in experiment [5] (at 50.0 µM) it was 45.9%; in experiment [6] (setting [7]), -16%; in experiment [6] (setting [8]), 20%; in experiment [6] (at 50.0 µM), 57.4%.

Consider `Cc1ccccc1NC(=O)CBr`, for which the growth inhibition in experiment [1] (setting [7]) was 39%; in experiment [1] (setting [8]) it was 98% (active); in experiment [1] (at 50.0 µM), 98.5% (active); in experiment [2] (setting [7]) it was 12%; in experiment [2] (setting [8]), 99% (active); in experiment [2] (at 50.0 µM), 98.6% (active). Moreover, the growth inhibition in experiment [3] (setting [7]) was 37%; in experiment [3] (setting [8]), 99% (active); in experiment [3] (at 50.0 µM) it was 99.3% (active); in experiment [4] (setting [7]), 18%; in experiment [4] (setting [8]) it was 98% (active); in experiment [4] (at 50.0 µM) it was 95.5% (active). Also, the growth inhibition was -38% in experiment [5] (setting [7]); 99% (active) in experiment [5] (setting [8]); 98.2% (active) in experiment [5] (at 50.0 µM); 37% in experiment [6] (setting [7]); 99% (active) in experiment [6] (setting [8]); 98.3% (active) in experiment [6] (at 50.0 µM).

For the compound `NP(N)(=O)Nc1ccccc1`, the growth inhibition was -1% in experiment [1] (setting [7]); -2% in experiment [1] (setting [8]); 7.75% in experiment [1] (at 50.0 µM); 2% in experiment [2] (setting [7]); -2% in experiment [2] (setting [8]); -22.4% in experiment [2] (at 50.0 µM). For the same compound, the growth inhibition in experiment [3] (setting [7]) was -1%; in experiment [3] (setting [8]), -1%; in experiment [3] (at 50.0 µM), -23.9%; in experiment [4] (setting [7]) it was 0%; in experiment [4] (setting [8]), -2%; in experiment [4] (at 50.0 µM), 66.7%. Moreover, the growth inhibition in experiment [5] (setting [7]) was 2%; in experiment [5] (setting [8]) it was -6%; in experiment [5] (at 50.0 µM), -8%; in experiment [6] (setting [7]) it was -2%; in experiment [6] (setting [8]) it was 0%; in experiment [6] (at 50.0 µM), 3.6%.

These data come from PubChem BioAssay (NCI).
